Data on 21 compounds can be found in PubChem BioAssay (EPA / NIEHS).

By AC50 is commonly meant the concentration at which the activity in the assay is half-maximal.

The target in assay [1] is human Peripheral-type Benzodiazepine Receptor (PBR), TSPO (gene 706) (UniProt P30536). Kind of assay: NVS_MP_hPBR: NovaScreen (NVS) Membrane Protein Assay for human Peripheral-type Benzodiazepine Receptor (PBR) (AID 2283331).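 Note: hits reduce radioligand binding relative to DMSO baseline.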 The method, boiled down:
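Radioligand displacement on human colonic cell membranes, 1 h incubation; bound radioactivity by filtration and scintillation counting. Primary screen in duplicate at 25 uM single concentration, actives followed up in concentration series; loss of binding versus DMSO.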

Assay [2] deals with rat Peripheral-type Benzodiazepine Receptor (PBR), Tspo (gene 24230) (UniProt P16257). The assay can be described thus: NVS_MP_rPBR: NovaScreen (NVS) Membrane Protein Assay for rat Peripheral-type Benzodiazepine Receptor (PBR) (AID 2283335). The method, boiled down:
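Rat kidney membranes; radioligand binding with displacement, filter-based scintillation counting, 1 h incubation. Primary screen in duplicate at 25 uM, actives followed in concentration series; loss of binding vs DMSO.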

For assay [3], the target named is rat Glutamate, NMDA Agonist Site (GluNMDA), Grin1 (gene 24408) (UniProt P35439). The assay can be described thus: NVS_LGIC_rGluNMDA_Agonist: NovaScreen (NVS) Ligand-Gated Ion Channel Assay for rat Glutamate, NMDA Agonist Site (GluNMDA) (AID 2283327). In short, it runs like this:
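Rat forebrain membranes, radioligand binding in the agonist-site protocol; 1 h after dosing; filter-based scintillation counting. Single-concentration duplicate screen at 25 uM, then concentration-response up to 50 uM for actives; gain-of-signal vs DMSO.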

Assay [4] has as its target Voltage-gated inwardly rectifying potassium channel KCNH2 (Homo sapiens) (UniProt Q12809). The assay can be described thus: NVS_IC_hKhERGCh: NovaScreen (NVS) Ion Channel Assay for human Potassium Channel ERG (KhERGCh) (AID 2283333). The method, boiled down:
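Cell-free radioligand competition binding on hERG protein extracted from CHO cells, read by filter-based scintillation counting 0.75 h after dosing. Primary screen at 25 uM in duplicate, actives followed in concentration series. Signal loss fitted versus DMSO.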

Assay [5] concerns the target rat Glutamate, AMPA Site (AMPA), Gria1 (gene 50592) (UniProt P19490). The assay can be described thus: NVS_LGIC_rAMPA: NovaScreen (NVS) Ligand-Gated Ion Channel Assay for rat Glutamate, AMPA Site (AMPA) (AID 2283324). In short, it runs like this:
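Rat forebrain membranes; radioligand binding read 1 h after dosing by filtration and scintillation counting. Duplicate single-point screen at 25 uM, then concentration-response to 50 uM for threshold hits (e.g. 30% inhibition); loss of signal vs DMSO.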

The target of assay [6] is rat Thyrotropin Releasing Hormone Receptor (TRH), Trhr (gene 25570) (UniProt Q01717). Kind of assay: NVS_GPCR_rTRH: NovaScreen (NVS) G Protein-Coupled Receptor Assay for rat Thyrotropin Releasing Hormone Receptor (TRH) (AID 2283329).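 Note: hit means lower bound tracer signal versus DMSO baseline.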 In short, it runs like this:
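Rat forebrain membranes; radioligand displacement at TRH receptor by filter-based scintillation counting, read 4 h after dosing. Duplicate single-point screen at 25 uM, actives rerun in concentration series; loss of signal relative to DMSO.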

The target in assay [7] is human Androgen Receptor (AR), AR (gene 367) (UniProt P10275). Kind of assay: NVS_NR_hAR: NovaScreen (NVS) Nuclear Receptor Binding Assay for human Androgen Receptor (AR) (AID 2283332). In short, it runs like this:
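LnCAP cell-free extract; radioligand displacement read by scintillation counting after 20 h. Primary screen single concentration 25 uM in duplicate, actives then run as concentration series; loss-of-signal fitted relative to DMSO baseline.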

The target of assay [8] is human Serotonin, 5-Hydroxytryptamine Receptor 3 (5HT3), HTR3A (gene 3359) (UniProt P46098). The assay can be described thus: NVS_LGIC_h5HT3: NovaScreen (NVS) Ligand-Gated Ion Channel Assay for human Serotonin, 5-Hydroxytryptamine Receptor 3 (5HT3) (AID 2283325). In short, it runs like this: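 Radioligand displacement binding to human 5-HT3 from HEK293 membranes, read by filter-based scintillation counting after 1 h. Screen at 25 uM in duplicate; chemicals passing threshold were retested in concentration-response up to 50 uM.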

Structures are written as SMILES. Where “and” joins values, the source holds several entries; their conditions need not be identical. Identical values can stand only once. Inconclusive results are not listed. More than one record can exist for a structure, and the calls need not agree. Calls of active or inactive are those of the source. Rule for the calls: active = hit-call score of the fitted dose curve at least 0.9, where 1 is the maximum; inconclusive = response in the unintended direction; inactive = score below 0.9.

rat Peripheral-type Benzodiazepine Receptor (PBR), Tspo (gene 24230), sequence (P16257 whole entry, looked up): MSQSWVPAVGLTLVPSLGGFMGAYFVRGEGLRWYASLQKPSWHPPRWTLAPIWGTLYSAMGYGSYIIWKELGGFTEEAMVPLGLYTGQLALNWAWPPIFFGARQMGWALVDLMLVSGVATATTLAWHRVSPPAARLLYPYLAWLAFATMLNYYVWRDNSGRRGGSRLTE
rat Thyrotropin Releasing Hormone Receptor (TRH), Trhr (gene 25570), sequence (Q01717 whole entry, looked up): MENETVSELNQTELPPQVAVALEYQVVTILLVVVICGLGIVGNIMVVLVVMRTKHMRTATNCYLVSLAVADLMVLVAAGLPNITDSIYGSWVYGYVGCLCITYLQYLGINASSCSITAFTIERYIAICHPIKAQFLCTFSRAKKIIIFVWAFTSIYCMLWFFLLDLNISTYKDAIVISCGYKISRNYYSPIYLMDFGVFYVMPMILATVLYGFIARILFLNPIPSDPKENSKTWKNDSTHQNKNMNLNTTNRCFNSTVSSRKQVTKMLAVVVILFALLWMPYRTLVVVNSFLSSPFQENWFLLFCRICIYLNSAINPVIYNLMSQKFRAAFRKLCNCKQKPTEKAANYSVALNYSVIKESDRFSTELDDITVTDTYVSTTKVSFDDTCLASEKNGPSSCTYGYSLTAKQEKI
rat Glutamate, AMPA Site (AMPA), Gria1 (gene 50592), sequence (P19490 whole entry, looked up): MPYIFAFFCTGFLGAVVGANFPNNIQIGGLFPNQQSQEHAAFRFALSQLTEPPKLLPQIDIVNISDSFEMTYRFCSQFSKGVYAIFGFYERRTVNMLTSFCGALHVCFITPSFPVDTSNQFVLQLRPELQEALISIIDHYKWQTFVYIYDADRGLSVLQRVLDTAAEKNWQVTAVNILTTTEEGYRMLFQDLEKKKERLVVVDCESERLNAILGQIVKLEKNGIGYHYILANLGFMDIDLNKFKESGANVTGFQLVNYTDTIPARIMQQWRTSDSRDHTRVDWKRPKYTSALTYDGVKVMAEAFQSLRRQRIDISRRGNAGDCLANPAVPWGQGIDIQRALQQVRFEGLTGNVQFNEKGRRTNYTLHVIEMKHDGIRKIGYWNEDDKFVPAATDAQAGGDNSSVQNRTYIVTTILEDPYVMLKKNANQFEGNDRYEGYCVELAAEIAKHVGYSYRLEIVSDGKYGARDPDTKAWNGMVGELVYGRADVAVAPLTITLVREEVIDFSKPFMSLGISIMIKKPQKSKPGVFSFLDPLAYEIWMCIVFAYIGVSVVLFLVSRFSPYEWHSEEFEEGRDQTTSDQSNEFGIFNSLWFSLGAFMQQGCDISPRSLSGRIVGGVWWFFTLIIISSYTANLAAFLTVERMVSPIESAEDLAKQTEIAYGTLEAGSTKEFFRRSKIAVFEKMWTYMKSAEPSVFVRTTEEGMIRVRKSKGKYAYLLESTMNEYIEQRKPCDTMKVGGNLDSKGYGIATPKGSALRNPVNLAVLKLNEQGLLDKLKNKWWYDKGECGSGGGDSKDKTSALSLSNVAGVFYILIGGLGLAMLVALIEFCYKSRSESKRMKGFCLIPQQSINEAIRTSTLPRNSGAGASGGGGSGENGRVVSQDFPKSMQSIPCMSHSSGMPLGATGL
human Peripheral-type Benzodiazepine Receptor (PBR), TSPO (gene 706), sequence (P30536 whole entry, looked up): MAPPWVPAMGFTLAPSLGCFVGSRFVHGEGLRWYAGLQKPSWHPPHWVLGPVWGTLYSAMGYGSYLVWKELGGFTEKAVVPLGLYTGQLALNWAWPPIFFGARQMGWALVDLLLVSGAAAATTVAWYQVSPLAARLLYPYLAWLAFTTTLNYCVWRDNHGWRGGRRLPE
human Androgen Receptor (AR), AR (gene 367), sequence (P10275 whole entry, looked up): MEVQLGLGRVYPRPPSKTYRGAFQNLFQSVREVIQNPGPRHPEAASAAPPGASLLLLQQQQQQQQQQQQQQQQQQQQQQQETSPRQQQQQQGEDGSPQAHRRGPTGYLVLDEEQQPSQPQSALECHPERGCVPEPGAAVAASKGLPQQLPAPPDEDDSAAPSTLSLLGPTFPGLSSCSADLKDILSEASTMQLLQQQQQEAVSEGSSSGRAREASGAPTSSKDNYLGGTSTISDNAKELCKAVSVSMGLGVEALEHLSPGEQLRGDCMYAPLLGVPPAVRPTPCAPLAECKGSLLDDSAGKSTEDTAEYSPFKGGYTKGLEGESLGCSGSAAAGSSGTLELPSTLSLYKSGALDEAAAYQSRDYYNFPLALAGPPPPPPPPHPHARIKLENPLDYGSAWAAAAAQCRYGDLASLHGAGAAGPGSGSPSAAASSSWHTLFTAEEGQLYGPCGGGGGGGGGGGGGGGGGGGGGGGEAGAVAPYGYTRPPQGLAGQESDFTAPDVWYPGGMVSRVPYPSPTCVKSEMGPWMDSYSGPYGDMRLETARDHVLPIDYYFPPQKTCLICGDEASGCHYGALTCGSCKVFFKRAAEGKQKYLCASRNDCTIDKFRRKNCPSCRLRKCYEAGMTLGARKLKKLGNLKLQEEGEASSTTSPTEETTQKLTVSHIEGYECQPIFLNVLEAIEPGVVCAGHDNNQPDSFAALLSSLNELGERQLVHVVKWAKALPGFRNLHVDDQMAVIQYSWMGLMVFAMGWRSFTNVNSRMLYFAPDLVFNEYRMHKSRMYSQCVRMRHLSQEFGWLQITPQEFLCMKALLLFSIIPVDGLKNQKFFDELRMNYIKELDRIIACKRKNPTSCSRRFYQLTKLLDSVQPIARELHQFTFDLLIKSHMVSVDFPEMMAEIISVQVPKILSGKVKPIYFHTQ
Voltage-gated inwardly rectifying potassium channel KCNH2 (Homo sapiens), sequence (Q12809 whole entry, looked up): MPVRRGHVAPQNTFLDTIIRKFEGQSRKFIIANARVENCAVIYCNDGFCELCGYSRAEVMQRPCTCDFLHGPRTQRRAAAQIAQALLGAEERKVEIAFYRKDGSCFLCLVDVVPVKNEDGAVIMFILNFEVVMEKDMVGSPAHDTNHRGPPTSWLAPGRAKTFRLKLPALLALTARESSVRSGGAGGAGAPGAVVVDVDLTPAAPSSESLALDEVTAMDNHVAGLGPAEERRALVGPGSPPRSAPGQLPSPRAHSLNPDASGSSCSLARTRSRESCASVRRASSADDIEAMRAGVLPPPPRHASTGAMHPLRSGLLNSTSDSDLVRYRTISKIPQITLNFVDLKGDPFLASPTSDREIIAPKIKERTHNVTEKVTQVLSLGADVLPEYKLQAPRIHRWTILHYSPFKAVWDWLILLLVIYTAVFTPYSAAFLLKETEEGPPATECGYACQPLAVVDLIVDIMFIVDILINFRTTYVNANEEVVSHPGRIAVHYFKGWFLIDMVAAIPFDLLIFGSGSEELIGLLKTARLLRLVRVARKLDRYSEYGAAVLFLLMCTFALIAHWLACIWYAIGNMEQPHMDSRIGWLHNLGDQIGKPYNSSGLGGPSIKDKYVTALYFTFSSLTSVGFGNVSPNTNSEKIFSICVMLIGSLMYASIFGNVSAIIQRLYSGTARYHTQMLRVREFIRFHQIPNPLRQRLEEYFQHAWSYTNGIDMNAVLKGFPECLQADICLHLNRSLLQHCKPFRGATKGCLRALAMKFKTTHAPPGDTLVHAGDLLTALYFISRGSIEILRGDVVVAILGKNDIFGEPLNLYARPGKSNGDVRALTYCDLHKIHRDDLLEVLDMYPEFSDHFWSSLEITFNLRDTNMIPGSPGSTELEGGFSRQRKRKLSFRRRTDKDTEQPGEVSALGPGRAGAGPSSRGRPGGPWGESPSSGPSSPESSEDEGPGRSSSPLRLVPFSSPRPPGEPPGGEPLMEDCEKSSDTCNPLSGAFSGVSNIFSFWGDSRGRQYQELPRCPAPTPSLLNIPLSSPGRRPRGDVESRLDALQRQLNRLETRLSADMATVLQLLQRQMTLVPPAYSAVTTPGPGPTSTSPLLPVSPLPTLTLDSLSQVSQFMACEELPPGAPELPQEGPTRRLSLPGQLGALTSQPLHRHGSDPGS
human Serotonin, 5-Hydroxytryptamine Receptor 3 (5HT3), HTR3A (gene 3359), sequence (P46098 whole entry, looked up): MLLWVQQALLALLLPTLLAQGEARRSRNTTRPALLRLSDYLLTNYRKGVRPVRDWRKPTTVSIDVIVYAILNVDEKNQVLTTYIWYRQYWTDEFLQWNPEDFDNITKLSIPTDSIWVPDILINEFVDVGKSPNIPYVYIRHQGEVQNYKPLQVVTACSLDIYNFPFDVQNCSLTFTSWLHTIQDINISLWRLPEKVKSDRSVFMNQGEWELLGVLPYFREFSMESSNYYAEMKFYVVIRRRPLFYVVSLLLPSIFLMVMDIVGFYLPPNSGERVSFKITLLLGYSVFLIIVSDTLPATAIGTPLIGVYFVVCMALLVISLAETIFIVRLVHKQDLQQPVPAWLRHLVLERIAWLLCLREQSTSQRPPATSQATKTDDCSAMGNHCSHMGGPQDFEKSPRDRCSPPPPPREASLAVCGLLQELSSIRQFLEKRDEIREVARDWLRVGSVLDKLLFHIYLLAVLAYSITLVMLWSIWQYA

Consider `CCNc1nc(N)nc(Cl)n1`, for which the call in assay [1] and in assay [2] was inactive.
With `COC(=O)c1ccccc1C(=O)O`, the result in assay [1] was inactive.
On to `CCCCCCC(C)OC(=O)COc1nc(F)c(Cl)c(N)c1Cl` (stereo not drawn), for which the outcome in assay [1] was inactive. Further, the AC50 in assay [2] was 3.75 µM (active).
As for `CC(C)(C)[C@@H](O)[C@@H](Cc1ccc(Cl)cc1)n1cncn1`, the call in assay [3] was inactive.
Consider `Cc1nn(C)c(Oc2ccccc2)c1C=NOCc1ccc(C(=O)OC(C)(C)C)cc1`, for which, in assay [4], the outcome was inactive.
Consider `CCN(CC)C(=O)c1cccc(C)c1`, for which the AC50 is 20.1 µM (active) in assay [1] and 8.73 µM (active) in assay [2].
For `N[C@@H](Cc1cc(I)c(Oc2ccc(O)c(I)c2)c(I)c1)C(=O)O`, the AC50 in assay [2] is 9.05 µM (active) and 6.01 µM (active) and 8.66 µM (active).
Consider `CC(C)CCCCCCc1ccc(O)cc1`, for which the outcome in assay [1] was inactive.
As to `CN(C)C(=O)Nc1ccc(Cl)c(Cl)c1`, the AC50 is 19.9 µM (active) in assay [1] and 8.92 µM (active) in assay [2].
Turning to `S=C(S)NCCNC(=S)S.[Mn+2].[S-]C([S-])=NCCN=C([S-])[S-].[Zn+2]`, the AC50 was 4.81 µM (active) in assay [5]; 9.51 µM (active) and 4.71 µM (active) and 3.45 µM (active) in assay [1]. In addition, the outcome in assay [5], in assay [3] and in assay [2] was inactive.
With `CCCCC(CC)CN1C(=O)C2C3C=CC(C3)C2C1=O` (stereo not drawn), the compound was classed as inactive in assay [6] and in assay [1].
Regarding `CC(=O)S[C@@H]1CC2=CC(=O)CC[C@]2(C)[C@H]2CC[C@@]3(C)[C@@H](CC[C@@]34CCC(=O)O4)[C@H]12`, the compound was called inactive in assay [3], in assay [6] and in assay [1].
For `CCCCC(CC)COC(=O)c1ccccc1C(=O)O` (stereo not drawn), in assay [1], the AC50 was 39.2 µM (active). In addition, in assay [2], the compound was classed as inactive.
For the compound `CCCN(CCC)C(=O)SCC`, the outcome in assay [1], in assay [7] and in assay [2] was inactive. The AC50 in assay [2] is 25 µM (active).
Take `C#CCOC(=O)[C@@H](C)Oc1ccc(Oc2ncc(Cl)cc2F)cc1`: the compound was classed as inactive in assay [2].
Regarding `CC(C)(c1ccc(O)cc1)c1ccc(O)cc1`, the result in assay [8], in assay [1], in assay [7] and in assay [2] was inactive. Moreover, the AC50 in assay [3] was 19.7 µM (active) and 25.4 µM (active) and 15 µM (active); in assay [7] it was 9.86 µM (active) [middle of 4 runs]; in assay [2] it was 6.73 µM (active) and 25 µM (active).
As to `CCOC(=O)COc1cc(-n2ncc(C(F)(F)F)c(C)c2=O)c(F)cc1Cl`, the AC50 in assay [2] is 0.806 µM (active).
With `C[C@]12CC[C@@H]3c4ccc(O)cc4C[C@@H](CCCCCCCCCS(=O)CCCC(F)(F)C(F)(F)F)[C@H]3[C@@H]1CC[C@@H]2O` (stereo partly drawn), the compound was classed as inactive in assay [6], in assay [1] and in assay [7].
Consider `COC(=O)c1ccccc1S(=O)(=O)NC(=O)Nc1nc(OC(F)F)cc(OC(F)F)n1`, for which the outcome in assay [6] was inactive.
`COc1nc(C)nc(NC(=O)NS(=O)(=O)c2ccccc2OCCCl)n1`: in assay [1], the compound was called inactive. In assay [2], the AC50 is 21.8 µM (active) and 9.77 µM (active).
Turning to `S=C([S-])NCCNC(=S)[S-].[Mn+2]`, the call in assay [5], in assay [3] and in assay [1] was inactive. Also, the AC50 in assay [2] is 15.3 µM (active).
